For some assays here: Measured potencies and affinities stand elsewhere.

Holding throughout (parameters): scale not given: direction of the effect not stated beside the values
Assay [1] concerns the target Protein translocase subunit SecA (Escherichia coli (strain K12)) (UniProt P10408). Nature of the assay: Assay to Identify E. coli SecA ATPase Inhibitors. The following applies: 30 µM. Type of assay: functional.
In assay [2] the target is T1, Ubiquitin-activating enzyme e1, putative (Leishmania donovani (strain BPK282A1)) (UniProt E9BSI1).
T1 sequence (whole entry): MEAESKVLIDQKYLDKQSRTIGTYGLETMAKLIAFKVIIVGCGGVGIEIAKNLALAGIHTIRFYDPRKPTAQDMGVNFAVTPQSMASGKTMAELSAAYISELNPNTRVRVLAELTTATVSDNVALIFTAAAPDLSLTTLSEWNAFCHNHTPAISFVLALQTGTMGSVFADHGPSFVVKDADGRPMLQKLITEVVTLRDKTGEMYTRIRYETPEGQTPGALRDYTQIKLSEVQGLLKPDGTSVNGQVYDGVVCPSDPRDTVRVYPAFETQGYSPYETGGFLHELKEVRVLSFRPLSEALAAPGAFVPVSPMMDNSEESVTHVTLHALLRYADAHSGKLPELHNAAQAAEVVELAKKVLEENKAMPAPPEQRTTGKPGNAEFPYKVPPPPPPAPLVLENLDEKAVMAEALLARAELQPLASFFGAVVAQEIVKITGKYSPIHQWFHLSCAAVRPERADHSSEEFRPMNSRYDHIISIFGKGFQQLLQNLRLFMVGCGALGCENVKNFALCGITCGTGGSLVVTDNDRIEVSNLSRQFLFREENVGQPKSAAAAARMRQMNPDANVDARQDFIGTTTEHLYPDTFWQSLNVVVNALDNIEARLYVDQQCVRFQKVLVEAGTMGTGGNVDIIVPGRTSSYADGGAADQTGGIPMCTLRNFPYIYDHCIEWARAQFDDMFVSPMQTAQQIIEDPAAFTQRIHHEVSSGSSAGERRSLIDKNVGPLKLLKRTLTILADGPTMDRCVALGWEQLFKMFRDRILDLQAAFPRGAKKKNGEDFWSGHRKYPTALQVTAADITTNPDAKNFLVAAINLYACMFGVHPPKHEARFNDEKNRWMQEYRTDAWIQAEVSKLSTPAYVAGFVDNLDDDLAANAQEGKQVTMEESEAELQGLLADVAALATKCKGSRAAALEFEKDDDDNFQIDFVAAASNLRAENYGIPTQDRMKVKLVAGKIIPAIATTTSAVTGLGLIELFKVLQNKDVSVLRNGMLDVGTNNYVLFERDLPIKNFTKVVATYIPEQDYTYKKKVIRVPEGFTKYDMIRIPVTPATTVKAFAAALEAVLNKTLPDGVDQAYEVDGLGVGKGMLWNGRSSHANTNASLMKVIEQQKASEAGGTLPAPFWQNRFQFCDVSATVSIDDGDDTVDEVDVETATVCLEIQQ
As to the kind of experiment: Leishmania donovani Ubiquitin Activating Enzyme (LdE1). Type of assay: functional. The following applies: 30 µM.

The target in assay [3] is AMP-activated protein kinase, AMPK (Homo sapiens) (UniProt P54646+O43741+P54619+Q9UGJ0+Q9Y478+Q13131+Q9UGI9). Nature of the assay: AMP-dependent Kinase enzyme assay. An in vitro enzyme assay that detects ADP turnover that is directly proportional to AMPK activity. This uses naive AMPK that is activated during the assay with MK-8722. Type of assay: functional. To be noted: 30 µM.

The target in assay [4] is Sialic acid-binding Ig-like lectin 9 (Homo sapiens) (UniProt Q9Y336). As to the kind of experiment: Hs-Siglec9 ALPHAscreen SOP 20170721. The following applies: 10 µM. A general note: In Alpha technology, singlet oxygen from a donor bead excites a nearby acceptor bead.
Assay [5] concerns Trypanosoma cruzi. Nature of the assay: Trypanosoma cruzi phosphomannomutase and mannose-1-phosphate guanylyltransferase assay. Type of assay: functional. The following applies: 10 µM.
Assay [6] deals with T2, Arginase-2, mitochondrial (Homo sapiens) (UniProt P78540).
T2 sequence (whole entry): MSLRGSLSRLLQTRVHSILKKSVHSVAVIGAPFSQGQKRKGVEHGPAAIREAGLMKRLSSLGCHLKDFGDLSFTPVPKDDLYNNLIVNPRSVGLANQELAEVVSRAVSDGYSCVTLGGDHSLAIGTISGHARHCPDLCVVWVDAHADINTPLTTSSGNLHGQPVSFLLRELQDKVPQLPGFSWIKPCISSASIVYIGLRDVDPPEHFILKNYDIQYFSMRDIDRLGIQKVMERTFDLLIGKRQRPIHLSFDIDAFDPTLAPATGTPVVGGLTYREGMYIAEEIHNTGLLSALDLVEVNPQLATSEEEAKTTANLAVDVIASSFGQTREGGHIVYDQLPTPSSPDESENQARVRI
Nature of the assay: in vitro enzyme assay to detect the production of urea directly proportional to the activity of Arginase II. Note: in the data most compounds retested in dose-response had high values. Type of assay: functional. The following applies: 33.3 µM.

For assay [7], the target named is T3, Proteasome subunit beta (Trypanosoma cruzi) (UniProt O96673).
T3 sequence (whole entry): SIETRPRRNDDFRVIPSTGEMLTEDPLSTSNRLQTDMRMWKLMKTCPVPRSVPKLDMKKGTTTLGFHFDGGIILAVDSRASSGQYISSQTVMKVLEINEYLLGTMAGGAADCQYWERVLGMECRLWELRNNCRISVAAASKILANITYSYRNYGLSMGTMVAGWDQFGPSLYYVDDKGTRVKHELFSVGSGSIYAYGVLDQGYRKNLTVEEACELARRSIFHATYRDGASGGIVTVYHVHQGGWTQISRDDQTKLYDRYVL
Nature of the assay: Trypanosoma cruzi proteasome chymotrypsin-like activity (TcProtChymo) assay. Note: in the data most compounds retested in dose-response had high values. Type of assay: functional. To be noted: 9.37 µM.

Assay [8] is filed under the species Homo sapiens. As to the kind of experiment: To identify inhibition of the IFN signalling (Jak-Stat) pathway via expression of an eGFP reporter gene under the control of an IFN-stimulated response element (ISRE) containing MxA promoter. To be noted: 30 µM. Type of assay: functional. On the technique in general: In a reporter assay the amount or activity of a reporter protein is the signal.

For assay [9], the target named is T4, Tyrosyl-tRNA synthetase, putative (Trypanosoma cruzi (strain CL Brener)) (UniProt Q4DSP6).
T4 sequence (whole entry): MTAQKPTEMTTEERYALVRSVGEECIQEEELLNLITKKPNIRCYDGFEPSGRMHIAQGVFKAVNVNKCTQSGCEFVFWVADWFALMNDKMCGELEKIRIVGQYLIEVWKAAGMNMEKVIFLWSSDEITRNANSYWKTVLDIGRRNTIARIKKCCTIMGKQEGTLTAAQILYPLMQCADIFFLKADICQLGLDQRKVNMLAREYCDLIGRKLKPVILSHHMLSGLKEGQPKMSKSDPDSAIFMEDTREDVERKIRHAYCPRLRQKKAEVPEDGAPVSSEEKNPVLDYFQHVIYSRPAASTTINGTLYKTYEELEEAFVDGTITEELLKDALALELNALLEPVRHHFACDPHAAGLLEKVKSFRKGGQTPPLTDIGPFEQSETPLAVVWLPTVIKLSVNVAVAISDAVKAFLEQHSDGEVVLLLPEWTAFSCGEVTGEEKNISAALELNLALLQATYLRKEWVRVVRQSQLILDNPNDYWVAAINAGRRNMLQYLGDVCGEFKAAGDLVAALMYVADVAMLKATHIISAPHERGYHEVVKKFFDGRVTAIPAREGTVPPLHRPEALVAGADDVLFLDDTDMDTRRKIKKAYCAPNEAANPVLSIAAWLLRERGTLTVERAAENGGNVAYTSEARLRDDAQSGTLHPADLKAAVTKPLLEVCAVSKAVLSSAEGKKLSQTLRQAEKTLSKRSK
As to the kind of experiment: Trypanosoma cruzi tyrosyl tRNA synthetase (TcYRS) _High Tyrosine SOP. Note: in the data most compounds retested in dose-response had high values. To be noted: 30 µM. Type of assay: functional.

Assay [10] addresses T4, Tyrosyl-tRNA synthetase, putative (Trypanosoma cruzi (strain CL Brener)). As to the kind of experiment: Trypanosoma cruzi tyrosyl tRNA synthetase (TcYRS) SOP. Format: functional. The following applies: 30 µM.
Assay [11] deals with Chromo domain-containing protein 1 (Saccharomyces cerevisiae (strain ATCC 204508 / S288c) (Baker's yeast)) (UniProt P32657). As to the kind of experiment: ScCHD-1 Enzyme Inhibition Assay. Note: in the data most compounds retested in dose-response had high values. Type of assay: functional. To be noted: 30 µM.
Sequence of Chromo domain-containing protein 1 (Saccharomyces cerevisiae (strain ATCC 204508 / S288c) (Baker's yeast)) (P32657 whole entry, the tested form may be a part): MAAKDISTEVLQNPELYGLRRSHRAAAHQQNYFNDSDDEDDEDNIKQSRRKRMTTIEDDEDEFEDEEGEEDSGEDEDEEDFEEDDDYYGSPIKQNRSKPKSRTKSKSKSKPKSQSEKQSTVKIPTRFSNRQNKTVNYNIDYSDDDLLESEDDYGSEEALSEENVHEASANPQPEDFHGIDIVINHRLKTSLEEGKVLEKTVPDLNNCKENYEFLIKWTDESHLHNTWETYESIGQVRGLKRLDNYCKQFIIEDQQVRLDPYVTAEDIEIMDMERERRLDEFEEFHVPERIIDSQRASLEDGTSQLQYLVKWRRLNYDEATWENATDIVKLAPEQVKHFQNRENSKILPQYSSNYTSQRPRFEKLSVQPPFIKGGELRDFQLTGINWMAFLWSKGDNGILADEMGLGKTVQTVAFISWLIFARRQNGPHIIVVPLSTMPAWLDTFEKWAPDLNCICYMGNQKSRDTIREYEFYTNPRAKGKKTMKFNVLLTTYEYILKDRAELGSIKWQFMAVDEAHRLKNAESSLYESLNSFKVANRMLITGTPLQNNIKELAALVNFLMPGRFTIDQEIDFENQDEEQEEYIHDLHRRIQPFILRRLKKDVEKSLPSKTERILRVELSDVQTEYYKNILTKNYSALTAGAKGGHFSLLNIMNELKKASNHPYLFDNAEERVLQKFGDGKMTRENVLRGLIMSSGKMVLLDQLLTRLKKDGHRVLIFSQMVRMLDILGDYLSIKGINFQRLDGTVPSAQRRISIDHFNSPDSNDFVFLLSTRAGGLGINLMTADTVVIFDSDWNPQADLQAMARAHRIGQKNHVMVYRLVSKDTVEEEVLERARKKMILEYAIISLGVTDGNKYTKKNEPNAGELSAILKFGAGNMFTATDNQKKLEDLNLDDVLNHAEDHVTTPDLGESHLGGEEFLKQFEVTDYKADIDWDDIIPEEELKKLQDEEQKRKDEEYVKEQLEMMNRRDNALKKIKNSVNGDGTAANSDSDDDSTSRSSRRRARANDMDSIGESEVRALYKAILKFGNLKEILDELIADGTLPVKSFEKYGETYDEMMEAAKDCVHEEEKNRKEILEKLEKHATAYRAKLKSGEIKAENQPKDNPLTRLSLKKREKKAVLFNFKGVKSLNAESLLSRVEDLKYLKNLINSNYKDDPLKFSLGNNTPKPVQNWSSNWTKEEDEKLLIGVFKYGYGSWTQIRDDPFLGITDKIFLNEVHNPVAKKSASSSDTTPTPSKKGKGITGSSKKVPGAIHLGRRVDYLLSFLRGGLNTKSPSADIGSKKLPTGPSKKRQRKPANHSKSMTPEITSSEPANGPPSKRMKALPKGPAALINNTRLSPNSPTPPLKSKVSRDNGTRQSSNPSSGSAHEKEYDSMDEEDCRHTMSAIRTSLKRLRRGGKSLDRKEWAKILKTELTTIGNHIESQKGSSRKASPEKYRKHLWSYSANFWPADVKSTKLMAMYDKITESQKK

Sequence of Protein translocase subunit SecA (Escherichia coli (strain K12)) (P10408 whole entry): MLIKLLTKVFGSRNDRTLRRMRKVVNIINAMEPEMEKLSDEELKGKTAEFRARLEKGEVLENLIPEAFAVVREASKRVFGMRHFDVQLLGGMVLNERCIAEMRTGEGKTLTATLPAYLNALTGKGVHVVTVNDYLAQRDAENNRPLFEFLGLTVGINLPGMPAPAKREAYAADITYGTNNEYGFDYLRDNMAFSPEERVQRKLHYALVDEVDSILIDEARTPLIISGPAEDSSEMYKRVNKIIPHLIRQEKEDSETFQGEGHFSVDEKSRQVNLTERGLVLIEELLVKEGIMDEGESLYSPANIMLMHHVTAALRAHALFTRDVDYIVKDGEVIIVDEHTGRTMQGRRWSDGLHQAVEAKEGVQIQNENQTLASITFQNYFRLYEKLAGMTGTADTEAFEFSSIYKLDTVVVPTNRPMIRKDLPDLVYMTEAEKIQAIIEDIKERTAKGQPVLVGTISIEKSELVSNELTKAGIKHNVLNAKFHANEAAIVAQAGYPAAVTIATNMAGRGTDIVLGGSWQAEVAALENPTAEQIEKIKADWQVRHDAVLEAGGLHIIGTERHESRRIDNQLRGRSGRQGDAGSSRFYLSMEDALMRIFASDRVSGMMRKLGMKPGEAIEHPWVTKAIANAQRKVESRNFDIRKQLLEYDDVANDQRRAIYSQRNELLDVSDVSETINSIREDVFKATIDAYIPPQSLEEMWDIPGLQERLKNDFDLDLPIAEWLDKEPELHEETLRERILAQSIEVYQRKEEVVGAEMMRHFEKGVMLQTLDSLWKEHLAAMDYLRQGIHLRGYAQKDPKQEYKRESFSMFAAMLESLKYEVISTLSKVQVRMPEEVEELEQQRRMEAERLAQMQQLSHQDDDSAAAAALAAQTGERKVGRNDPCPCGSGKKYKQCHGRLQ
Sequence of Sialic acid-binding Ig-like lectin 9 (Homo sapiens) (Q9Y336 whole entry): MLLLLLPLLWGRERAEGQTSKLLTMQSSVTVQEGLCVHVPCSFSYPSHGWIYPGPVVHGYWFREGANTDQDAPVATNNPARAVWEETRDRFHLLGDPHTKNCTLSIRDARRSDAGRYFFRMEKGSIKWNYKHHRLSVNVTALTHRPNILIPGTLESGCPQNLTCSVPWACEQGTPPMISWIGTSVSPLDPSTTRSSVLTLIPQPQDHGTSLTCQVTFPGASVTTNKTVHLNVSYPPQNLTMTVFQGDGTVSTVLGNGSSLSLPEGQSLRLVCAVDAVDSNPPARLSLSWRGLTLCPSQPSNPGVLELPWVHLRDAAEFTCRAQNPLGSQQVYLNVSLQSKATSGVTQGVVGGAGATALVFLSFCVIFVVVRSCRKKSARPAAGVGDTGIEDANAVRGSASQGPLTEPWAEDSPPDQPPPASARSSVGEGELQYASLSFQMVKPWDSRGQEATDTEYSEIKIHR

Consider `N#Cc1ccc(OCCCN2CCc3cncnc3C2)cc1`, for which the Percent Effect was -5.04% in [1]; 5.06% in assay [2]; -14.8% in [3]; 5.6% in [4]; -3.68% in assay [5]; -3.04% in assay [6]. Besides, the Percent Effect in [7] was -6.14%; in assay [8], 18.3%; in assay [9] it was -0.493%; in assay [10] it was 11.4%; in assay [11], -4.55%.

As to `O=C(Nc1ccc(CCN2CCC(O)CC2)cc1)C1CCOCC1`, the Percent Effect in [1] is -1.94%; in assay [2], 2.7%; in assay [3] it was -6.78%; in [4] it was 11.5%; in assay [5] it was 4.18%; in assay [6] it was -1.66%. Besides, the Percent Effect in [7] is 1.98%; in assay [8], 3.22%; in [9] it was 5.94%; in assay [10], 11%; in [11], -3.93%.

As for `O=C(NCC1CC1)[C@H]1C[C@@H]2CCN(Cc3nccs3)C[C@@H]2O1`, the Percent Effect in assay [1] was -2.59%; in assay [2], 8.11%; in assay [3] it was 5.76%; in assay [4], -2.2%; in [5], 4.4%; in [6], -2.23%. In addition, the Percent Effect in assay [7] stood at 20.7%; in assay [8], 17.8%; in [9], 8.65%; in assay [10], 15.4%; in assay [11] it was 2.01%.

With `O=C(CC1CC1)NCc1cn2c(n1)CN(C(=O)c1cccnc1)CC2`, the Percent Effect in assay [1] was -2.41%; in assay [2] it was 8%; in [3], 8.62%; in assay [4], 2.88%; in assay [5], -7.28%; in assay [6] it was 1.17%. Moreover, the Percent Effect in assay [7] came out at 2.73%; in [8], 9.61%; in [9] it was 0%; in assay [10], 8.97%; in assay [11], 3.52%.

For `O=C(c1cccc2c1OCCO2)N1CCCC(n2ccnc2)C1` (stereo not given), the Percent Effect was -2.67% in assay [1]; 5.26% in assay [2]; 2.73% in assay [3]; -0.188% in [4]; -9.77% in assay [5]; 3.45% in assay [6]. The Percent Effect in assay [7] was found to be 2.17%; in assay [8], 13.9%; in assay [9] it was 3.43%; in assay [10], 4.88%; in assay [11] it was 3.23%.

With `O=C(NC[C@]12COC[C@H]1CN(C1CCOCC1)C2)c1ccco1`, the Percent Effect is -5.25% in assay [1]; 10.7% in assay [2]; 4.78% in assay [3]; -6.09% in assay [4]; -2.17% in assay [5]; 8.16% in assay [6]. Also, the Percent Effect is 12.8% in assay [7]; 5.24% in assay [8]; 9.57% in assay [9]; 8.97% in [10]; 0.371% in assay [11].

For `CCC(=O)N1CCN(Cc2cc(-c3ccncc3)nn2C)CC1`, the Percent Effect in assay [1] is -5.35%; in [2] it was -6.76%; in assay [3] it was 12.8%; in assay [4], 5.24%; in assay [5], -3.56%; in assay [6] it was -1.62%. Also, the Percent Effect was 5.77% in assay [7]; -3.21% in [8]; 4.3% in [9]; -1.3% in assay [10]; -2.41% in assay [11].

As to `Cc1noc(-c2ccc(N3CCCC(C(=O)N4CCSCC4)C3)nc2)n1` (stereo not given), the Percent Effect in [1] is -5.7%; in assay [2], -2.74%; in assay [3] it was 24%; in [4] it was 1.74%; in assay [5] it was -3.92%; in [6] it was -1.36%. The Percent Effect in assay [7] is 6.57%; in assay [8] it was -0.682%; in assay [9], 1.07%; in assay [10] it was 2.5%; in assay [11], -3.84%.

With `CC(C)c1nnc2n1CC(CNCc1ccncc1)CC2` (stereo not given), the Percent Effect is -1.84% in assay [1]; 4.17% in [2]; -5.62% in [3]; -8.26% in assay [4]; -3.21% in assay [5]; 2.21% in assay [6]. Also, the Percent Effect is 17% in assay [7]; -9.1% in assay [8]; 3.16% in assay [9]; -2.56% in assay [10]; -2.53% in [11].

On to `CCOC1CCN(C(=O)c2c(Cl)c3ccccc3n2C)CC1`, for which the Percent Effect was -2.47% in [1]; 0% in [2]; -0.042% in [3]; 1.92% in assay [4]; -2.43% in [5]; 3.12% in assay [6]. Moreover, the Percent Effect was 13.4% in assay [7]; -2.41% in assay [8]; -2.73% in [9]; 11.1% in assay [10]; -4.88% in assay [11].

For the origin of these results see ChEMBL document CHEMBL3988442, “University of Dundee, Small-Polar-MMV Screening Library” (2021).
